Experimental findings from PubChem BioAssay (NCI) are described below.

Molecules are shown by their SMILES. The panel holds about 83,000 compounds, 20% with a hit somewhere; the sample as a whole holds those more often.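 Note: values are percent growth. 100 is the growth of untreated cells, values between 100 and 0 indicate rising inhibition; between -100 and 0 indicates cell death.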 A number with no mark means an inactive call. Calls of active or inactive are those of the source. How the source made its calls: active means growth percent below 10; inactive means the rest.

The test relates to NCI-H226 lung. As to the kind of experiment: NCI-60 one-dose screen, 48 h (100 = growth as untreated, 0 = no growth, -100 = all killed). The following applies: 10 µM.
For the compound `COc1ccc(-n2nnc3c(sc4ccccc43)c2=O)cc1`, the growth is 24.7%.

In the case of `COc1ccc(Cn2cc3c(c2-c2cc(OC)c(OC)c(OC)c2)CCc2cnoc2-3)cc1[N+](=O)[O-]`, the growth is 47.5%.

On to `Nc1ncc(-c2ccc(C(F)(F)F)cc2)c(NC2CCCCCC2)n1`, for which the growth is 39.6%.

`CC(C)(C)CC(C)(C)c1ccc(O)c(Cc2ccc(Cl)cc2Cl)c1`: the growth was -83.8% (active).

Take `CC(=O)Nc1ccc2c(c1)C(N1CC3CCC(CC3)C1)c1ccccc1-2` (stereo not drawn): the growth is 85%.

With `COc1cccc2c1C(=O)c1c(O)c3c(c(O)c1C2=O)C[C@@](O)(C(=O)COC(=O)c1cccnc1)C[C@@H]3OC1CC(N)C(O)C(C)O1` (stereo partly drawn), the growth was -28.5% (active).

`O=C(CCl)N1c2ccccc2Sc2ccc3ccccc3c21`: the growth is 34.4%.

Turning to `CCOc1nc(-c2ccccc2)cc2c(O)c(C(=O)NC(C)C)[nH]c(=O)c12`, the growth was 105%.

For the compound `CN1/C(=C\C(I)C(I)C2=[N+](C)c3ccccc3C2(C)C)C(C)(C)c2ccccc21` (stereo not drawn), the growth was 16.5%.

Turning to `COc1ccc(-c2csc(NC(=O)CO[N+](=O)[O-])n2)cc1`, the growth is 102%.

For the compound `CCCCc1ccc(NC(=O)N(CCCl)N=O)cc1`, the growth was 91.2%.

For `CCCCOCCOCCOCc1cc2c(cc1Br)OCO2`, the growth is 97.4%.

In the case of `Nc1nc2c(ncn2C2OC3COP(=O)(O)OC4C(COP(=O)(O)OC2C3O)OC(n2cnc3c(N)ncnc32)C4O)c(=O)[nH]1` (stereo not drawn), the growth was 75.6%.

`O=[N+]([O-])c1ccc(-c2nc(-c3ccccc3)c(-c3ccccc3)n2-c2ccccc2)cc1`: the growth was 57%.

As to `O=C1CC[C@@H](C(=O)N[C@H]2CSSC[C@@H](C(=O)N/C=C/c3ccc(O)cc3)NC(=O)[C@H](Cc3ccccc3)NC(=O)[C@@H]3CCCN3C(=O)[C@@H]3CCCN3C2=O)N1`, the growth was 93.5%.

With `CCCCCc1cc[n+](CC(=O)c2ccc(Cl)cc2)cc1`, the growth was 90.8%.

Turning to `CC(C)CCN(CCCNc1c2c(nc3cc(Cl)ccc13)CCCC2)CCC(C)C`, the growth is 53.8%.

Take `FC(F)(F)c1ccc(-c2ncc(-c3ccc(C(F)(F)F)cc3)c(NCc3cc(C(F)(F)F)cc(C(F)(F)F)c3)n2)cc1`: the growth was 46.7%.

With `CC(=O)CS(C)(=O)=O`, the growth is 101%.

In the case of `COc1ccc(-c2csc(-c3cc(Cl)cc(Cl)c3Cl)n2)cc1`, the growth was 88.9%.

For the compound `Cc1nnc2c3nnc(-c4ccc(Cl)cc4)n3c3ccccc3n12`, the growth is 94.7%.

On to `O=C(C=P(c1ccccc1)(c1ccccc1)c1ccccc1)c1ccc(Br)cc1`, for which the growth was 96.5%.

Take `COc1cc(C2=Nc3c/c(=C\c4c(O)[nH]c5ccc(Cl)cc45)ccc3=N2)cc(OC)c1OC`: the growth is 55.4%.

Turning to `NC(=O)c1ccc(Br)o1`, the growth was 104%.

For `C(=C\c1nc2ccccc2s1)/c1ccc(N2CCOCC2)s1`, the growth is 89.4%.

As to `COc1ccc(-c2nnc(N3CCN(C(=O)CN4CCN(c5ccc(Cl)cc5)CC4)CC3)nc2-c2ccc(OC)cc2)cc1`, the growth is 73.6%.

As for `Cc1ccc(C2C=C(c3ccc(Cl)cc3)N=C3SC=CN32)c(Br)c1` (stereo not drawn), the growth was 55.5%.

For the compound `N#CCC1CCCC1`, the growth is 107%.

In the case of `FC(F)(F)c1ccc(-c2cnc(Cl)nc2NC2CCCCCC2)cc1`, the growth is 42.1%.

`Oc1ccccc1-c1nnc(Cn2c(Cc3cccc4ccccc34)nc3ccccc32)o1`: the growth was 93.1%.

Take `CCOC(=O)c1cc2c(n1Cc1cc(OC)cc(OC)c1)-c1oncc1CC2`: the growth was 30.5%.

In the case of `COc1ccc(-c2nnc(SC/C(=N\O)c3ccccc3)o2)cc1`, the growth is 95.5%.

On to `CCOCC[P+](c1ccccc1)(c1ccccc1)c1ccccc1`, for which the growth was 80%.

Regarding `CCN(CC)CC(O)CNc1ccnc2cc(Cl)c(Cl)cc12` (stereo not drawn), the growth is 84.9%.

Regarding `COc1cccc(C(=O)NNc2nc(N3CCN(C4CCCCC4)CC3)nc(N3CCN(C(c4ccccc4)c4ccccc4)CC3)n2)c1`, the growth was 73.7%.

For `COc1ccc(CCc2nc3cc(-c4c(C)noc4C)ccc3n2CCN2CCOCC2)cc1`, the growth was 48.3%.

For `Nc1ccc(C2=CC(c3ccc(Cl)cc3)N3C=CSC3=N2)cc1` (stereo not drawn), the growth was -71.4% (active).

Consider `CN(C)Cc1cccs1`, for which the growth is 93.9%.
